Results filed as inconclusive are left out. Active and inactive are the calls of the source. Unless noted, calls follow the shape of the dose curve; as a rule, active = well fitted curve in the direction sought with a large enough effect; inconclusive = small, poorly fitted or top-dose-only effect, or another doubt; inactive = no such curve, though single readings can be large; an effect the other way counts as inactive or inconclusive.
Experiments:
[1] = AP1 Signaling Pathway (AID 357; active = well fitted curve in either direction with a large enough effect, not every such curve was filed as active;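 also: ME-180 reporter cells stimulated with EGF at its EC50 level; % is scaled to controls: 0 for no effect and ±100 for the full control effect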); details: ME-180 AP-1-bla reporter, EGF-induced, beta-lactamase ratio, 5 h; at 7.69 µM (top of the series) unless noted
Method in brief: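 Titration-series screen for positive or negative modulators of EC50 EGF-induced signaling in ME-180 cells carrying an AP-1-driven beta-lactamase reporter. After 5 hours at 37 degrees Celsius, CCF4 460nm/530nm emission ratio gave %Activity; AC50 values derived.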

[2] = target: Cytochrome P450 1A2 (Homo sapiens) (UniProt P05177); experiment: p450-cyp1a2 (AID 410; calls by dose curve;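 also: -100% = full effect of reference inhibitor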)
Method in brief: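 20nM CYP1A2, 100uM Luciferin-ME (=Km), 100mM KPO4; cpd 10 min RT; +NADPH regen, 60 min RT; stop/detect 20 min; luminescence. Normalized to furafylline 57 uM = full inhibition.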

[3] = NFAT Signaling Pathway (AID 444; active = well fitted curve in either direction with a large enough effect, not every such curve was filed as active;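 also: carbachol stimulus at about its EC50 of 1 µM final; % is scaled to controls: 0 for no effect and ±100 for the full control effect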); details: Jurkat NFAT-bla M1, carbachol, beta-lactamase ratio, 5 h; at 7.69 µM (top of the series) unless noted
Method in brief: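 Read-out: CCF4 FRET ratio (460 nm/530 nm) after 1 h RT dye loading, used for %activity and AC50 from titration series. Cells: Jurkat NFAT-β-lactamase/M1 line, treated with compound plus 1 uM carbachol for 5 h, 37 °C.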

[4] = Stat Signaling Pathway (AID 446; active = well fitted curve in either direction with a large enough effect, not every such curve was filed as active;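 also: ME-180 cervical cancer cells given 40 pM IL-6 alongside compound; SIE-controlled beta-lactamase reporter measured as 460/530 nm FRET emission ratio; % is scaled to controls: 0 for no effect and ±100 for the full control effect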); details: ME-180 (cervical carcinoma) SIE beta-lactamase reporter, IL-6 stimulated, 5 h; at 7.69 µM (top of the series) unless noted
Method in brief: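 FRET read-out (405 nm excitation, 460/530 nm emission) of a beta-lactamase reporter under a STAT-inducible element in ME-180 cervical carcinoma cells. Cells with compound receive 40 pM IL-6 for 5 h. Values are normalised to AC90 stimulation and AC90 JAK-inhibitor controls.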

[5] = target: Glucocorticoid receptor (Homo sapiens) (UniProt P04150); experiment: GR-GFP Redistribution (AID 450;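 active = compounds whose dose series gives a full or clear partial fitted curve of increased nuclear translocation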; also: potency is read from the fitted curve at half-maximal effect); details: U2OS GR-GFP nuclear translocation, laser cytometry, 2 h
[6] = target: Glucocorticoid receptor (Homo sapiens) (UniProt P04150); experiment: GR-EFC Redistribution (AID 451; calls by dose curve; also: potency is read from the fitted curve at half-maximal effect); details: CHO-K1 GR-EFC translocation, beta-gal luminescence, 2 h
Method in brief: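 Translocation of GR-ED fusion to nuclear EA restores b-gal, read by luminescence after 1 h room-temperature detection. Engineered CHO-K1 biosensor cells, 1,000/well, exposed 2 h at 37 C to titrations up to 46 uM final.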

[7] = target: Mitogen-activated protein kinase 10 (Mus musculus) (UniProt Q61831); experiment: JNK3 AlphaScreen Assay (AID 530; active = well fitted curve in either direction with a large enough effect, not every such curve was filed as active;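 also: kinase came from lysate of stimulated human HepG2 cells; signal reports phosphorylation of biotinylated GST-cJun 1-79 at Ser73 with 10 µM ATP; % is scaled to controls: 0 for no effect and ±100 for the full control effect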)
Method in brief: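 Kinase buffer: 20 mM Tris-HCl pH 7.6, 10 mM MgCl2, 1 mM DTT, 0.1 mM Na3VO4, 0.01% Tween-20; ATP 10 uM. Substrate biotin-GST-cJun(1-79), enzyme from activated HepG2 lysates. Detection by Ser73 phospho-antibody AlphaScreen.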

[8] = target: Guanine nucleotide-binding protein G(i) subunit alpha-1 (Homo sapiens) (UniProt P63096); experiment: qHTS Assay for Inhibitors of RGS12 GoLoco Motif Activity (Green Fluorophore) (AID 879);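 also: 0% = labeled peptide with Gαi1 and full inhibition = labeled peptide alone without protein; negative values mean loss of peptide binding seen as reduced polarization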
Method in brief: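 A drop in FITC polarization marked displacement of the FITC-tagged RGS12 GoLoco peptide (10 nM) from Gαi1 (50 nM). Compounds were incubated 10 min at room temperature in Tris pH 7.5 buffer containing 150 mM NaCl, 0.1 mM GDP and 0.05% NP40; unlabeled peptide titration served as control.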

[9] = qHTS Assay for Identification of Small Molecule Antagonists for NFkB Signaling Pathway (AID 895; active = well fitted inhibition curve with a large enough effect in the signal ratio, with a control signal flat, not every such curve was filed as active; the % refers to the signal ratio; also: % is scaled to controls: 0 for no effect and ±100 for the full control effect)
Method in brief: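 Beta-lactamase reporter read-out (460 and 530 nm emission ratio, 405 nm excitation, 2 hrs substrate loading RT) after 5 hr stimulation with 10 pM TNF alpha in compound-treated NFkB-bla ME-180 cells in low-serum medium.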

[10] = target: Pyruvate kinase PKM (Homo sapiens) (UniProt P14618); experiment: qHTS Assay for Activators of Human Muscle Pyruvate Kinase (AID 954; active = well fitted curve in the direction sought with a large enough effect, not every such curve was filed as active;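 also: 0% = uninhibited enzyme and -100% = no enzyme or full thiadiazolimine inhibition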)
Method in brief: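 ATP production by PKM2 detected via luciferase luminescence after 1 h room-temperature reaction (0.1 nM enzyme, PEP at Km 0.5 mM, ADP 0.1 mM, pH 7.2 imidazole buffer). Inhibition scaled to no-enzyme control; activation referenced to 0.3 nM enzyme wells.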

[11] = target: Alpha-galactosidase A (Homo sapiens) (UniProt P06280); experiment: Counterscreen for Glucocerebrosidase Inhibitors: qHTS Assay for Human alpha-Galactosidase at pH 4.5 (AID 992); also: 0% is about no effect
Method in brief: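 Fluorogenic 1536-well qHTS at pH 4.5 (citrate, Tween-20): 2 nM enzyme, 80 uM 4-MU-alpha-galactoside, 20 min room temperature, NaOH/glycine stop. Titration 0.7 nM to 77 uM, data normalized to no-enzyme and full-activity controls, Hill-fitted AC50.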

[12] = target: alpha-glucosidase (Oryza sativa, rice) (UniProt Q653V4); experiment: Counterscreen for Glucocerebrosidase Inhibitors: qHTS Assay for Rice alpha-Glucosidase at pH 5.0 (AID 997);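 also: 0% = full activity with enzyme and -100% = basal without enzyme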
Method in brief: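 Endpoint fluorogenic assay at pH 5.0: compounds (0.7 nM to 77 uM) titrated against 4 nM rice enzyme and 400 uM 4-MU-alpha-glucoside for 20 min at room temperature; NaOH/glycine stop, read ex 365/em 440 nm, Hill-fitted AC50.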

[13] = target: Cytochrome P450 3A4 (Homo sapiens) (UniProt P08684); experiment: qHTS Assay for Activators of Cytochrome P450 3A4 (AID 885); also: nearly all actives have a fitted effect of over 65% in size
Method in brief: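 Luminescent readout of luciferin formed from 25 uM Luciferin-PPXE (KM level) by 20 nM CYP3A4 in 200 mM KPO4, with 60 min NADPH-driven reaction at room temperature after 10 min compound exposure. Ketoconazole (57 uM) defined 100% inhibition.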

[14] = target: Muscarinic acetylcholine receptor M1 (Rattus norvegicus) (UniProt P08482); experiment: qHTS Assay for Antagonists of Acetylcholine Muscarinic M1 Receptor: Measurement of IP-One Response (AID 944); also: nearly all actives have a fitted effect of over 75% in size
Method in brief: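 Read-out: HTRF competition between d2-IP1 and Eu-cryptate anti-IP1 antibody, emission 620 and 665 nm. Stimulus was carbachol, EC80 (200 nM), for 30 min in M1-CHO cells (rat receptor), after 10 min compound pre-treatment.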

[15] = target: Pyruvate kinase (Leishmania mexicana) (UniProt Q27686); experiment: qHTS Validation Assay for Inhibitors of Leishmania Mexicana Pyruvate Kinase (AID 945);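 also: 0% = DMSO only neutral control wells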
Method in brief: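 Compounds are tested as eight-point concentration series. Reactions contain 0.2 nM LmPYK E451W, 0.5 mM PEP, 0.1 mM ADP, 7 mM MgCl2 and 50 mM KCl at pH 7.2, run 1 h at room temperature, then read by PKLight luminescence.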

[16] = target: 3',5'-cyclic-AMP phosphodiesterase 4B (Homo sapiens) (UniProt Q07343); experiment: qHTS Assay for Inhibitors of PDE-IV (AID 607; active = well fitted activation curve with a large enough effect in the main read-out, with a control signal flat, not every such curve was filed as active; also: % of control where 0% means no effect)
Method in brief: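 Cell-based read-out of cAMP via a modified cyclic nucleotide-gated channel and membrane potential dye (535/590 nm) in HEK293 cells expressing PDE4 endogenously. Compounds tested up to 22.9 uM final; 100 uM RO 20-1724 reference.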

[17] = qHTS Assay for Identification of Small Molecule Agonists for Thrombopoietin (TPO) Signaling Pathway (AID 917); also: % is scaled to controls: 0 for no effect and ±100 for the full control effect
Method in brief: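 Ba/F3 (mouse) + hTPO receptor + GpIIb-promoter luciferase; IL-3 withdrawn overnight; compound + 26 pM TPO (EC50), 24 hrs, 37 C, 5% CO2; Steadylite luminescence, 10 min RT.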

Alpha-galactosidase A (Homo sapiens), sequence (P06280 whole entry, looked up): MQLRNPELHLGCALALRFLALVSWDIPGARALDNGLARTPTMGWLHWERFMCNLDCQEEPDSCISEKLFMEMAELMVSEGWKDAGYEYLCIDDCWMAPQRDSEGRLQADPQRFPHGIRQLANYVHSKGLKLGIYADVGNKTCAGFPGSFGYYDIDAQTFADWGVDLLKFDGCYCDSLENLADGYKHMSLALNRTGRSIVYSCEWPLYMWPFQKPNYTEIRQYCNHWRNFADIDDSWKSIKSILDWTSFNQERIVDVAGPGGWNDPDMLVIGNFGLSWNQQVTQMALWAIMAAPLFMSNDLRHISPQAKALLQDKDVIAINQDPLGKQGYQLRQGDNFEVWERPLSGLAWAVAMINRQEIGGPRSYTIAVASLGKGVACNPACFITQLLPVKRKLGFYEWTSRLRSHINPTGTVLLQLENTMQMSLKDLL
3',5'-cyclic-AMP phosphodiesterase 4B (Homo sapiens), sequence (Q07343 whole entry, looked up): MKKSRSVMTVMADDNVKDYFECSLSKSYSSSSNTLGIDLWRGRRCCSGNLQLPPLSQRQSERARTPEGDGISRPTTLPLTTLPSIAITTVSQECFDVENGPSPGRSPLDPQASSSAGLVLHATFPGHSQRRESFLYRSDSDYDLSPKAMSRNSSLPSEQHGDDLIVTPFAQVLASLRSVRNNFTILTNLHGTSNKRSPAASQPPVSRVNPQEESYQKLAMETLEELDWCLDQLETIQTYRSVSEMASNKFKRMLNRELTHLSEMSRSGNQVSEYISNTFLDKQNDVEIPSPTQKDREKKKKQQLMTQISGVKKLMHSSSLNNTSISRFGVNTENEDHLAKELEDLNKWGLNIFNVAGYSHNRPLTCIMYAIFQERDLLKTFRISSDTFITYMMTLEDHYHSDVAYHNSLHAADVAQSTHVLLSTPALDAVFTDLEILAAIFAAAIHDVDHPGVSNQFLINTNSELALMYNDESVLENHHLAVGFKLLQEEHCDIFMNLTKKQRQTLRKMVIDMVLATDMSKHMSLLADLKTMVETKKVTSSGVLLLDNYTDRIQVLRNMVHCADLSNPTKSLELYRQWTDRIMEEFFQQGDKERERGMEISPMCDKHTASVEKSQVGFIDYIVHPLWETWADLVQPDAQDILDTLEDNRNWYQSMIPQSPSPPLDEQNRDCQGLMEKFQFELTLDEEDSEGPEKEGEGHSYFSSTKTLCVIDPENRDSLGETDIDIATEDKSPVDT
Pyruvate kinase (Leishmania mexicana), sequence (Q27686 2-499 E452W): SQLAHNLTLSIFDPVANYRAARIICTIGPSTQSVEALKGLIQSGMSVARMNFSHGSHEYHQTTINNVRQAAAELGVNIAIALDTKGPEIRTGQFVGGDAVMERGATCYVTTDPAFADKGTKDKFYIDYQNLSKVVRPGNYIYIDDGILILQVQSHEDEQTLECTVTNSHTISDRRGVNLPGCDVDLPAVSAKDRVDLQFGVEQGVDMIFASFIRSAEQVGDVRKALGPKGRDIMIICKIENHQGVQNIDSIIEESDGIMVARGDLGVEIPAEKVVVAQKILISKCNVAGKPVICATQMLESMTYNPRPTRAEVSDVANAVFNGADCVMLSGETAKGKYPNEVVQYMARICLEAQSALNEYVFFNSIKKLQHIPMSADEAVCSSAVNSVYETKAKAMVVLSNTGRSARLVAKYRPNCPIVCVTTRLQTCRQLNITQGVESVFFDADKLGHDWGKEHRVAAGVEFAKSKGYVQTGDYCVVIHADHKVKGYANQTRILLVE
Muscarinic acetylcholine receptor M1 (Rattus norvegicus), sequence (P08482 whole entry, looked up): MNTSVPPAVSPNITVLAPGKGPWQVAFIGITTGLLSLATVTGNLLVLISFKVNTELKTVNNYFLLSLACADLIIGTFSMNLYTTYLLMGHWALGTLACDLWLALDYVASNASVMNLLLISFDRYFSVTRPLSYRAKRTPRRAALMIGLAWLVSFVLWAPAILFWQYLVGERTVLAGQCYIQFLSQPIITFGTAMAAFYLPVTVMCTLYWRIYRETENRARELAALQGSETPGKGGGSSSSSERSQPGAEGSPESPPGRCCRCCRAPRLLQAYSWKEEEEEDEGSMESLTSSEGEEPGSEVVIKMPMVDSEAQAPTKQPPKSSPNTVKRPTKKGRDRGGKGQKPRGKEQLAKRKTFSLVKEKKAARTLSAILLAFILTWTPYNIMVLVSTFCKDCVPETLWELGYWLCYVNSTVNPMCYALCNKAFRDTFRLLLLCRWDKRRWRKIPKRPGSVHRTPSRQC
Guanine nucleotide-binding protein G(i) subunit alpha-1 (Homo sapiens), sequence (P63096 whole entry, looked up): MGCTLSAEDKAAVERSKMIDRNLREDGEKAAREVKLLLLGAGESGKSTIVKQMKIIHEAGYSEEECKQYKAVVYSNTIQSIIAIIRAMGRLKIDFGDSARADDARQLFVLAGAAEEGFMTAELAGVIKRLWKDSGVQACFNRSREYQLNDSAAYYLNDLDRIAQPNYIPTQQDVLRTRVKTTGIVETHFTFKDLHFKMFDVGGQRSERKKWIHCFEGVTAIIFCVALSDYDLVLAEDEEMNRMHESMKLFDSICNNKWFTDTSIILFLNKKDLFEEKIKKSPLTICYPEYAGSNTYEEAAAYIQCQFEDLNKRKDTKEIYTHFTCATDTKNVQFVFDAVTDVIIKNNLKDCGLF
Cytochrome P450 1A2 (Homo sapiens), sequence (P05177 whole entry, looked up): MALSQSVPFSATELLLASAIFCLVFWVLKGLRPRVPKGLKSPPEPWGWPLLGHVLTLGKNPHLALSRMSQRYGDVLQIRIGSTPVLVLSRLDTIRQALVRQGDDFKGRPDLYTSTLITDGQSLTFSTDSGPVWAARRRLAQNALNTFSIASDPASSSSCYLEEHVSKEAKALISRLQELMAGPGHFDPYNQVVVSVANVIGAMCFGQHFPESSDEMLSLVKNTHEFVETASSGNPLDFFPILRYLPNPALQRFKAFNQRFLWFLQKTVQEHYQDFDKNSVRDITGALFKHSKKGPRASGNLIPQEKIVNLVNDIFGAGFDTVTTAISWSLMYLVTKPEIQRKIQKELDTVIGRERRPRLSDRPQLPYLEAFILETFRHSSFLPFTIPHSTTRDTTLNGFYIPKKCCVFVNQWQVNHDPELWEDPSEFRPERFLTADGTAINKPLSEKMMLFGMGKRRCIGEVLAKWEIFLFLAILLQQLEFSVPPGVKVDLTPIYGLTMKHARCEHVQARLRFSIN
Pyruvate kinase PKM (Homo sapiens), sequence (P14618 whole entry, looked up): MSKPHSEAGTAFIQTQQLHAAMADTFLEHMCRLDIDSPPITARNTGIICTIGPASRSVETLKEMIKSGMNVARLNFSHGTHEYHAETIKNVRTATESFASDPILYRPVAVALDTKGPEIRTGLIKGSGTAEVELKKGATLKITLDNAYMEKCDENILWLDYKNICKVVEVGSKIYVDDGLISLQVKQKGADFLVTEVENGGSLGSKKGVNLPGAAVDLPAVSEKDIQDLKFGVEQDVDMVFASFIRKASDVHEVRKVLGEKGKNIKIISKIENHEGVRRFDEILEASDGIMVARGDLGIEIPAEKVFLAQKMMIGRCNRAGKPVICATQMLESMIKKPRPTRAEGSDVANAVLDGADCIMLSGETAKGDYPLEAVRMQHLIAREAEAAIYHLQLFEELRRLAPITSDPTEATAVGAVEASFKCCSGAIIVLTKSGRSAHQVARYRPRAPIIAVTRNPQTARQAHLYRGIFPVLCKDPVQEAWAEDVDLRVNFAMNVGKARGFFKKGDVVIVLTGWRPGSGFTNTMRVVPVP
Glucocorticoid receptor (Homo sapiens), sequence (P04150 whole entry, looked up, the tested form may be a part): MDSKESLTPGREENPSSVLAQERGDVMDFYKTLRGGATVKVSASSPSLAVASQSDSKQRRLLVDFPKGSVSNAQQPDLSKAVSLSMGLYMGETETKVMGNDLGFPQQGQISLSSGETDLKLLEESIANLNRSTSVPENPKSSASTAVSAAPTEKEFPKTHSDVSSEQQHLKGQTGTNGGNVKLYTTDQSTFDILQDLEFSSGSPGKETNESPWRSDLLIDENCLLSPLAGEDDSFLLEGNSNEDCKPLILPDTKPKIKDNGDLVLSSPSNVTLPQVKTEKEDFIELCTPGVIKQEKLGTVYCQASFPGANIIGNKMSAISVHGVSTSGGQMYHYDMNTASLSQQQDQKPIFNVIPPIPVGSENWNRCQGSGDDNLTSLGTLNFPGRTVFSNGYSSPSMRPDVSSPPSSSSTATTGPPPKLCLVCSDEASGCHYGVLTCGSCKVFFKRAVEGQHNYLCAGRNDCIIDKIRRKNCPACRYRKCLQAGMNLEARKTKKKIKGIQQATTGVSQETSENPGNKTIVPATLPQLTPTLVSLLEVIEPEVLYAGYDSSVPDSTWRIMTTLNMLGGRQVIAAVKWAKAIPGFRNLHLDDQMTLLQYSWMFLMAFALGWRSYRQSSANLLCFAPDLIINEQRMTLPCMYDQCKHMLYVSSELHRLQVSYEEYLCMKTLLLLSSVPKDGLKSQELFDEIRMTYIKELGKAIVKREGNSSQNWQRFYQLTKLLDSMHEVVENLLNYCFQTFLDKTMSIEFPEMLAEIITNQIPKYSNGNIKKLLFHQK
Cytochrome P450 3A4 (Homo sapiens), sequence (P08684 whole entry, looked up): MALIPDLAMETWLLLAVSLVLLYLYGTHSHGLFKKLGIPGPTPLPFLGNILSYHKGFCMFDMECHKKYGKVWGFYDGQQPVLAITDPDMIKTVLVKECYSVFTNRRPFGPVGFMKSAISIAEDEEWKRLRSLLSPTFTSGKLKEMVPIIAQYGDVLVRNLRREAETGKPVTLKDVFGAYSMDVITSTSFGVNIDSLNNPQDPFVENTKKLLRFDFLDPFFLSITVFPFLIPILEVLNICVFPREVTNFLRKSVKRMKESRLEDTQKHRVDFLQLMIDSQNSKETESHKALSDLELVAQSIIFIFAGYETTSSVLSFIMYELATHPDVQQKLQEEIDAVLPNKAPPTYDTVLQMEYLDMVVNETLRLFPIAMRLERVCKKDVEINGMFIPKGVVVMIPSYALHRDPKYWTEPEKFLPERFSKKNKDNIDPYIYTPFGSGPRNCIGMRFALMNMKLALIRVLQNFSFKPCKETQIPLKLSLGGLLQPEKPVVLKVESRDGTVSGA

O=C(O)/C=C\[C@H](O)c1ccc(Cl)cc1
inactive: activity change, negative = inhibition [1] 1.29% [at 38 µM] | Potency [2] | activity change, negative = inhibition [3] 8.91% [at 38 µM] | activity, negative = inhibition [4] -1.2% [at 38 µM] | Potency [5] > 46 µM | Potency [6] > 46 µM | Potency [7] | outcome [8] | Potency [9] | outcome [10] | outcome [11] | Potency [12]

O=C1O/C(=C\Br)CC[C@@H]1c1cccc2ccccc12
inactive: activity change, negative = inhibition [1] -0.931% [at 38 µM] | Potency [2] | activity change, negative = inhibition [3] -0.824% [at 38 µM] | activity, negative = inhibition [4] 4.17% [at 38 µM] | Potency [5] > 46 µM | Potency [6] > 46 µM | Potency [7] | outcome [8] | Potency [13] | Potency [14] | outcome [15] | outcome [11] | Potency [12]

OC[C@@H]1O[C@@H](n2cnc3c(N[C@@H]4C[C@@H]5CC[C@H]4C5)ncnc32)[C@@H](O)[C@H]1O
inactive: activity change, negative = inhibition [1] -1.94% [at 38 µM] | Potency [2] | activity change, negative = inhibition [3] 8.03% [at 38 µM] | activity, negative = inhibition [4] 24.8% [at 38 µM] | Potency [5] > 46 µM | Potency [6] > 46 µM | Potency [16] | outcome [8] | Potency [9] | outcome [17] | Potency [14] | outcome [15] | outcome [10] | outcome [11]

C[C@@H]1C(=O)N(C)C(=O)c2nc[nH]c21
inactive: activity change, negative = inhibition [1] -6.31% [at 38 µM] | Potency [2] | activity change, negative = inhibition [3] -19.2% [at 38 µM] | activity, negative = inhibition [4] 15% [at 38 µM] | Potency [5] > 46 µM | Potency [6] > 46 µM | Potency [16] | outcome [8] | Potency [9] | outcome [17] | outcome [10] | outcome [11]

COc1cc([C@H](O)C(=O)O)ccc1O
inactive: activity change, negative = inhibition [1] 5.25% [at 38 µM] | Potency [2] | activity change, negative = inhibition [3] -1.26% [at 38 µM] | activity, negative = inhibition [4] 4.86% [at 38 µM] | Potency [5] > 46 µM | Potency [6] > 46 µM | Potency [16] | outcome [8] | Potency [14] | outcome [15] | outcome [10] | outcome [11] | Potency [12]

— PubChem BioAssay (NCATS)
